Bioassay records from PubChem.
The list is not random: actives were taken first. Their share in the collection is about 2.8%.
NSD2 HMT inh – NSD2 histone methyltransferase inhibitors, primary screen, biochemical, AlphaScreen, single concentration, set 2; 310,000 compounds, 0.54% hits; Histone-lysine N-methyltransferase NSD2 (Homo sapiens), O96028; inhibition, % at 12.5 µM; NSD2 peptide methylation, 120 min; in the data active = inhibition above about 50%
Target sequence (O96028 whole entry, looked up): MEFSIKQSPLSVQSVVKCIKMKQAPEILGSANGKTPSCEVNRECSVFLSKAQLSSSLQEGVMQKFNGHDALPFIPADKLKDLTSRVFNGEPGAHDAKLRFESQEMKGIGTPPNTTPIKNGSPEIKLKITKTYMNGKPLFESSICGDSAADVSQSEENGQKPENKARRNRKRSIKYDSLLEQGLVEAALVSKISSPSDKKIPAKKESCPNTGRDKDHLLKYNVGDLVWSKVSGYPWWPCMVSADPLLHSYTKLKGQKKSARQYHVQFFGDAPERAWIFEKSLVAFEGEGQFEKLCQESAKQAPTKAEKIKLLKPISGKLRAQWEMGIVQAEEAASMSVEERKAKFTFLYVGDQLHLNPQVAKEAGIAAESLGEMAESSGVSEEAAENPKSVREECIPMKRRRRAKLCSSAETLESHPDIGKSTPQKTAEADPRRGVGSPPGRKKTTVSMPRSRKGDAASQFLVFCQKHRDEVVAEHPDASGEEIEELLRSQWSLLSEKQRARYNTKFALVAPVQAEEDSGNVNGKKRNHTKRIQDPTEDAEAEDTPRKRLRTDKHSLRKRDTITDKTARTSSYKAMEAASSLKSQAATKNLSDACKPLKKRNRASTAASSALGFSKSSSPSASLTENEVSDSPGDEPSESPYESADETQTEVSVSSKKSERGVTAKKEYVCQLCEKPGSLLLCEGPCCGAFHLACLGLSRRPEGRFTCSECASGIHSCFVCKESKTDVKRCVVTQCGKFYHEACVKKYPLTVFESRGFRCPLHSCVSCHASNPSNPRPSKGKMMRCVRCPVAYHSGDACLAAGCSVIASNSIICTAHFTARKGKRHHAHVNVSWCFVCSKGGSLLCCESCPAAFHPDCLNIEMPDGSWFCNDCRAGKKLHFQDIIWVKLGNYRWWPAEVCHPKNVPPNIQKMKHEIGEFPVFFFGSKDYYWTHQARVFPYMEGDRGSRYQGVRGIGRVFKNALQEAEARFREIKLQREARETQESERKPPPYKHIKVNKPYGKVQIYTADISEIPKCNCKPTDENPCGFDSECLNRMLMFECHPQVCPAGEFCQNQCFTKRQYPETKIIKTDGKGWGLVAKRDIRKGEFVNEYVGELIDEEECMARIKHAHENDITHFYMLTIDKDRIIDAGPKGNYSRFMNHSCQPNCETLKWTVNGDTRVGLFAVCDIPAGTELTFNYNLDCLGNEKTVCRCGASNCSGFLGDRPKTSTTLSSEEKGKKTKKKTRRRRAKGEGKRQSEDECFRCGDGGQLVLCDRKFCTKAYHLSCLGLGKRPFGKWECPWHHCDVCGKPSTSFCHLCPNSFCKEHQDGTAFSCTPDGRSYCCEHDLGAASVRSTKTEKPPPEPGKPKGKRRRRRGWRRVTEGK
PAX8 reporter – inhibitors of PAX8-driven TPO luciferase reporter, primary screen, RMG-I cells, single concentration; SteadyGlo, 24 h; inhibition, % at 12.6 µM; 360,000 compounds, 1.2% hits; AID 652154, 2013;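 active = mean replicate inhibition at least 60% with every replicate also reaching 60%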;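 also: luciferase light reporting Pax8 driven TPO promoter activity; plate controls were median of neutral control wells for no effect and mitoxantrone controls for full effect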
LMP1 NFkB inh – EBV LMP1-driven NF-kappaB luciferase reporter inhibitors, primary screen, cell-based, luminescence, single point; AID 504558, 2011; LMP1-induced NF-kappaB luciferase reporter cells; 350,000 compounds, 0.69% hits; inhibition, % at 12.5 µM; in the data active = inhibition above about 41%;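 also: 0% = neutral control wells and 100% = reference inhibitor control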
Glyco luc inh – increase of ERlucT glycosylation luciferase signal, primary screen, N-linked glycosylation inhibitor project, D54 ERlucT cells, luminescence, set 2; D54 ERlucT glycosylation luciferase reporter, 24 h; percent of 100 nM tunicamycin response; reporter increase, % at 12.5 µM; 360,000 compounds, 0.23% hits;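 active = mean luciferase reporter signal, scaled so untreated is 0 and the glycosylation-blocking control 100, at or above a set limit in every replicate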;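 also: luciferase carries N-glycosylation sites so blocking glycosylation raises the light; 0% = median of neutral control wells and 100% = median of 100 nM tunicamycin wells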
Shn3 inh set2 – reduction of Shn3 3'UTR firefly luciferase signal, primary screen, Schnurri-3 inhibitor project, cell-based, Clone20 osteoblasts, set 2; 360,000 compounds, 0.52% hits; Clone20 osteoblast Shn3 3'UTR firefly luciferase, 24 h; inhibition, % at 12.5 µM;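 active = mean inhibition of at least 75% with every replicate also reaching 75%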;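 also: 0% = median of neutral control wells and 100% = pilot-screen positive control compound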
HIV Env fusion – inhibitors of HIV-1 Env-driven cell-cell fusion, primary screen, HeLa-JRFL effector, CEM21 target cells, luciferase. inhibition, % at 12.3 µM. 360,000 compounds, 1.1% hits;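 active = mean replicate inhibition score of at least 50 and every replicate individually at or above 50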;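 also: 0% = plate neutral controls and 100% = maraviroc near 300 nM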
Numbers without * were called inactive; ? = inconclusive; · = not tested or not shown; [ ] = remark or other dose.

SMILES	NSD2 HMT inh	PAX8 reporter	LMP1 NFkB inh	Glyco luc inh	Shn3 inh set2	HIV Env fusion
CCN1C(=O)C(=Cc2cccc(OC)c2Oc2ccc([N+](=O)[O-])cc2[N+](=O)[O-])SC1=S	2	38	-70	-21	99*	-363
CNc1cc(-c2ccc(OC)c(OC)c2)ncn1	-1	-183	·	-4	-78	-87
O=C(C[C@H]1C[C@H](C(=O)N2CCCCC2)[C@@]2(CCc3ccccc3)c3[nH]c4ccc(Cl)cc4c3CCN2C1=O)NCc1ccco1	·	73*	10	6	52	18
C[C@H]1CN([C@@H](C)CO)C(=O)c2cccc(NC(=O)Nc3ccccc3)c2O[C@H]1CN(C)Cc1ccc(Cl)c(Cl)c1	·	47	·	·	·	4[16.7 µM]
CCOc1ccc(NC(=O)NCc2ccccn2)cc1	-2	-13	-7	0	-10	58*
COC(=O)[C@@]1(C)[C@H]2C(=O)N(Cc3ccccc3)C(=O)[C@H]2[C@H]2CN=C(SCc3ccccc3)N21	·	16	-2	6	-7	77*
O=C(NC(=S)N1CCN(c2ccc(O)cc2)CC1)c1ccco1	2	2	-1	1	-25	·
C[C@@H](NC(=O)C[C@H]1C=C[C@H](NC(=O)Nc2ccc3c(c2)OCO3)[C@H](CO)O1)c1ccccc1	·	-38	·	·	·	2[16.7 µM]
COCC#Cc1cnc2c(c1)C(=O)N([C@@H](C)CO)C[C@@H](C)[C@H](CN(C)C(=O)c1cccc(F)c1)O2	·	10	·	·	·	-4[16.7 µM]
O=C(Nc1ccc(F)cc1)N1C[C@H]2[C@@H](c3ccccc31)[C@H](CO)N2C(=O)Cc1cccnc1	·	-10	·	·	·	·
CO[C@H]1CN(C)C(=O)c2cc(NS(=O)(=O)c3ccc(Cl)cc3)ccc2OC[C@H](C)NC[C@@H]1C	·	-3	·	·	·	2[16.7 µM]
C[C@H]1CCCCO[C@H](CN(C)Cc2ccc(Cl)c(Cl)c2)[C@@H](C)CN([C@@H](C)CO)C(=O)c2cc(NS(=O)(=O)c3ccc(F)cc3)ccc2O1	·	35	·	·	·	·
COC(=O)C1=C(C)N(Cc2ccc(Cl)cc2)C(=S)NC1c1ccc(OC)cc1 (stereo not drawn)	·	13	·	·	·	84*
C[C@@H]1CCCCO[C@@H](CN(C)Cc2ccc(Cl)c(Cl)c2)[C@@H](C)CN([C@H](C)CO)C(=O)c2cc(NS(=O)(=O)c3ccc(F)cc3)ccc2O1	·	-3	·	·	·	-1[16.7 µM]
Cc1ccc(NC2=C/C(=N/S(=O)(=O)c3cccs3)c3ccccc3C2=O)cc1	34	53	80*	-24	97*	74*
Cc1ccc(-c2cc(C(=O)N/N=C/C(Br)=C/c3ccccc3)n[nH]2)o1	-3	74*	-20	14	5	-1
C[C@@H]1CCCCO[C@@H](CN(C)S(=O)(=O)c2ccc(Cl)cc2)[C@@H](C)CN([C@H](C)CO)C(=O)c2cc(NS(=O)(=O)c3ccc(Cl)cc3)ccc2O1	·	-32	·	·	·	-42[16.7 µM]
CS(=O)(=O)Nc1ccc2c(c1)[C@H]1C[C@@H](CC(=O)NC3CCCCC3)O[C@@H](CO)[C@H]1O2	·	-5	·	·	·	16[16.7 µM]
C=CC[C@H](CC(=O)N(CCO)Cc1ccccc1)C(=O)N[C@H](COC(=O)[C@@H](CC=C)Cc1ccc(F)cc1)Cc1c[nH]c2ccccc12	·	82*	3	-4	7	32
COCCN1Cc2cccc(C(=O)Nc3ccc4c(c3)OCCO4)c2C1=O	·	-41	14	-5	87*	10
O=C(Nc1cccc(F)c1)N1CCCCN2[C@H](C1)[C@@H](c1ccc(-c3ccncc3)cc1)[C@@H]2CO	·	11	·	·	·	·
O=C(COC(=O)c1ccccc1)Nc1ncc([N+](=O)[O-])s1	83*	3	-5	0	-25	-6
O=C(OCc1ccccc1)c1cc(S(=O)(=O)N2CCCCC2)ccc1N1CCOCC1	-3	2	-7	-4	52	-2
CC(=O)Nc1ccc2c(c1)C(=O)N(C)[C@@H]1CC[C@@H](CC(=O)NCc3ccc(Cl)cc3)O[C@@H]1CO2	·	15	·	·	·	·
CCC(=O)Nc1ccc2c(c1)C(=O)N(C)C[C@@H](OC)[C@H](C)CN(C(=O)CC)[C@@H](C)CO2	·	·	·	·	·	59*[16.7 µM]
SMILES	NSD2 HMT inh	PAX8 reporter	LMP1 NFkB inh	Glyco luc inh	Shn3 inh set2	HIV Env fusion
CC[N+](C)(C)Cc1ccccc1Br	·	-11	83*	1	3	-19
C[C@@H]1CN([C@@H](C)CO)S(=O)(=O)c2ccc(-c3cccc(F)c3)cc2O[C@@H]1CN(C)S(=O)(=O)c1ccc(F)cc1	·	·	·	·	·	59*[16.7 µM]
COc1ccc2cc3c(N)nn(C(=O)Cc4ccccc4OC)c3nc2c1	·	-10	21	-8	4	45
NC(=S)NN=Cc1cc(-c2cccc(N)c2)ccn1	-2	94*	21	-6	76	·
COCC(=O)Nc1ccc2c(c1)[C@H]1C[C@H](CC(=O)NC3CCCCC3)O[C@@H](CO)[C@H]1O2	·	-10	·	·	·	7[16.7 µM]
CO[C@H]1CN(C)C(=O)c2ccc(NC(=O)Nc3ccccc3)cc2OC[C@H](C)N(C(=O)CC2CC2)C[C@H]1C	·	·	·	·	·	18[16.7 µM]
CC(C)CC#Cc1ccc2c(c1)O[C@H](CN(C)C(=O)C1CCCCC1)[C@@H](C)CN([C@H](C)CO)S2(=O)=O	·	·	·	·	·	-1[16.7 µM]
C[C@@H]1CN([C@H](C)CO)C(=O)Cc2cc(NC(=O)NC3CCCCC3)ccc2O[C@H]1CN(C)C(=O)Nc1ccccc1	·	-31	·	·	·	8[16.7 µM]
Oc1ccc(Nc2nc(N3CCCC3)c3ccccc3n2)cc1	·	·	-12	53*	9	-150
C=CCn1c(SCc2csc(-c3ccc(Cl)cc3)n2)nnc1-c1ccccc1OC	-2	2	13	-4	10	56*
COC(=O)/C=C/C(=O)Nc1cccc(C(F)(F)F)c1	2	31	43*	?	22	·
CCOC(=O)c1cnc(-n2nc(C)cc2C)nc1NC1CCCCC1	-1	·	39	-9	84	105*
O=C(CSc1ncnc2nc[nH]c12)c1ccc([N+](=O)[O-])cc1	0	26	-3	45*	-9	17
COCCn1c(SCC(=O)Nc2ccc(Cl)c(S(=O)(=O)N(C)C)c2)nc2ccccc21	-1	·	10	-3	64	60*
O=C(CSc1nnc(NC(=O)c2ccc3c(c2)OCO3)s1)NCc1ccco1	-4	-1	48*	-14	18	6
C[C@@H]1CN([C@@H](C)CO)C(=O)c2cc(NS(=O)(=O)c3ccccc3)ccc2O[C@@H]1CN(C)Cc1ccc2c(c1)OCO2	·	-8	·	·	·	-2[16.7 µM]
